Experimental data reported in PMC7862700, “An all-to-all approach to the identification of sequence-specific readers for epigenetic DNA modifications on cytosine”.

Assays:
Assay in all cases: DAPPL (digital affinity profiling via proximity ligation, sequencing); 10 mM Tris-HCl pH 7.5, 50 mM NaCl, 1 mM DTT, 4% glycerol, room temperature, 30 min; GST-TFs on glutathione beads, 16-mer random dsDNA library, 0.1% formaldehyde crosslink after washing; high values mean tight binding
FLI1 = molecular target: T1, FLI1 (Homo sapiens, UniProt Q01543 1-452); details: protein: recombinant; tags: N-terminal GST; dsDNA, one strand shown
T1 sequence: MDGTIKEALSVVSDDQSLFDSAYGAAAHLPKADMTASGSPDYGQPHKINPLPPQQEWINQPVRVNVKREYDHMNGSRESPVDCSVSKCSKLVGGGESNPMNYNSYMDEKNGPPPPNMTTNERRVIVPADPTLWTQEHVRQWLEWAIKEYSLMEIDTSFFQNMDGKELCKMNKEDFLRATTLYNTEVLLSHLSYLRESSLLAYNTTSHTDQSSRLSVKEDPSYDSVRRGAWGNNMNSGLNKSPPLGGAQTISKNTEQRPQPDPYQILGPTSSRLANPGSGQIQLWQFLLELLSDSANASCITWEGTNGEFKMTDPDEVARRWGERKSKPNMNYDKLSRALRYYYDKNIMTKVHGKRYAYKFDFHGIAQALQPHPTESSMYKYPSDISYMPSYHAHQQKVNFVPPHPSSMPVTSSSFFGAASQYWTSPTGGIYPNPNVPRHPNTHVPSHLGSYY
In short: (§1)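 Human transcription factors were made in yeast as GST fusions, captured on glutathione beads and barcoded with DNA. With a tag-only sample included, the pool was incubated with 200 nmole of a random double-stranded 16-mer DNA library in Tris/NaCl/DTT/glycerol buffer at room temperature for 30 min, then crosslinked with 0.1% formaldehyde after washing, ligated by proximity, amplified and sequenced. For binding signal, each hexamer's read frequency for a factor is divided by its frequency for the tag-only sample.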

ELK1 = molecular target: T2, ELK1 (Homo sapiens, UniProt P19419 1-428); details: protein: recombinant; tags: N-terminal GST; dsDNA, one strand shown
T2 sequence: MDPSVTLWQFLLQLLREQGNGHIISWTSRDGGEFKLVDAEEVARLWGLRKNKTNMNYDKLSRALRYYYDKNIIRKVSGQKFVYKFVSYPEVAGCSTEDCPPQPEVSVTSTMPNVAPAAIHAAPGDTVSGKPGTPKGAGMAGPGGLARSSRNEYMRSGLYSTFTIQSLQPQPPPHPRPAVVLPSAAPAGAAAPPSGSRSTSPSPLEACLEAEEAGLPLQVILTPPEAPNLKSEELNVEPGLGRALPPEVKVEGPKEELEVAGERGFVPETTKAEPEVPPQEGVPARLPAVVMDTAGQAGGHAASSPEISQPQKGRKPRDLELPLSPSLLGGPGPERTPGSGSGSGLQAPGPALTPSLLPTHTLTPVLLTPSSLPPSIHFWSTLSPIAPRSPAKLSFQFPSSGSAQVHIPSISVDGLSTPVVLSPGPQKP
In short: as §1

GABPA = molecular target: T3, GABPA (Homo sapiens, UniProt Q06546 1-454); details: protein: recombinant; tags: N-terminal GST; dsDNA, one strand shown
T3 sequence: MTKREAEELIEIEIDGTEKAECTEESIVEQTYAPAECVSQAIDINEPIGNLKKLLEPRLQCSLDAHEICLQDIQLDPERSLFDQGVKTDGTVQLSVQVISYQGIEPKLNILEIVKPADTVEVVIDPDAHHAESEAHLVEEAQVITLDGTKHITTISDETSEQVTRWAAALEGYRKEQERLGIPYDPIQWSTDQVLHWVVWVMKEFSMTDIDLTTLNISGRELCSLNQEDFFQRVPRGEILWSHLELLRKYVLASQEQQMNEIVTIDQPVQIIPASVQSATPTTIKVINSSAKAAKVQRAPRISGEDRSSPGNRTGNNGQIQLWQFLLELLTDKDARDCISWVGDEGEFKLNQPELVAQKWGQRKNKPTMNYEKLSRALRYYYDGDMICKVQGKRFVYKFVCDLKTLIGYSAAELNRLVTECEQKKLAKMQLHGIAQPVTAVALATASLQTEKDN
In short: as §1

ERG = molecular target: T4, ERG (Homo sapiens, UniProt P11308 1-479); details: protein: recombinant; tags: N-terminal GST; dsDNA, one strand shown
T4 sequence: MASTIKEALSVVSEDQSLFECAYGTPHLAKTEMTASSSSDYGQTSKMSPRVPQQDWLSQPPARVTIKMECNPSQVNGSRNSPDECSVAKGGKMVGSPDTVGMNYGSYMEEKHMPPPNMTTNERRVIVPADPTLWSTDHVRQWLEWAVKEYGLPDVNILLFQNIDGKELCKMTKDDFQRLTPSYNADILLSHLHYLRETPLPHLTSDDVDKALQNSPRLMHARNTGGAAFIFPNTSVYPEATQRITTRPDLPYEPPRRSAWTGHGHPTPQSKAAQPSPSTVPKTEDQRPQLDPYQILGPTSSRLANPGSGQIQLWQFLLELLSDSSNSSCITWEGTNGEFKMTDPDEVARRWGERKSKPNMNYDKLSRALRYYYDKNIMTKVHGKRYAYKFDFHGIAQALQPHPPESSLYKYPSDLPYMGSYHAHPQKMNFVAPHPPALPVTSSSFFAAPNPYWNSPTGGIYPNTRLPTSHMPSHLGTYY
In short: as §1

ELF1 = ELF1 (Homo sapiens, UniProt P32519 1-619); details: protein: recombinant; tags: N-terminal GST; dsDNA, one strand shown
In short: as §1

EHF = molecular target: T5, EHF (Homo sapiens, UniProt Q9NZC4 1-300); details: protein: recombinant; tags: N-terminal GST; dsDNA, one strand shown
T5 sequence: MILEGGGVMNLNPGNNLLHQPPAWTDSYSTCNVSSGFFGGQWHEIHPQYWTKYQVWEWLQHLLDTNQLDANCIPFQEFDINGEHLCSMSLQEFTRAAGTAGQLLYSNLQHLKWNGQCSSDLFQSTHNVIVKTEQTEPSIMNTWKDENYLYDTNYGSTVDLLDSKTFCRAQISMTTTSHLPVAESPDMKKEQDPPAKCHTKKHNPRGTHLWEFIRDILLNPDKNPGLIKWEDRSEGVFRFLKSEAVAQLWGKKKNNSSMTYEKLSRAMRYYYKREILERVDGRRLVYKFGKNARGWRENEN
In short: as §1

SPI1 = SPI1 (Homo sapiens, UniProt P17947 1-270); details: protein: recombinant; tags: N-terminal GST; dsDNA, one strand shown
In short: as §1

SPIB = SPIB (Homo sapiens, UniProt Q01892 1-262); details: protein: recombinant; tags: N-terminal GST; dsDNA, one strand shown
In short: as §1

ELK3 = molecular target: T6, ELK3 (Homo sapiens, UniProt P41970 1-407); details: protein: recombinant; tags: N-terminal GST; dsDNA, one strand shown
T6 sequence: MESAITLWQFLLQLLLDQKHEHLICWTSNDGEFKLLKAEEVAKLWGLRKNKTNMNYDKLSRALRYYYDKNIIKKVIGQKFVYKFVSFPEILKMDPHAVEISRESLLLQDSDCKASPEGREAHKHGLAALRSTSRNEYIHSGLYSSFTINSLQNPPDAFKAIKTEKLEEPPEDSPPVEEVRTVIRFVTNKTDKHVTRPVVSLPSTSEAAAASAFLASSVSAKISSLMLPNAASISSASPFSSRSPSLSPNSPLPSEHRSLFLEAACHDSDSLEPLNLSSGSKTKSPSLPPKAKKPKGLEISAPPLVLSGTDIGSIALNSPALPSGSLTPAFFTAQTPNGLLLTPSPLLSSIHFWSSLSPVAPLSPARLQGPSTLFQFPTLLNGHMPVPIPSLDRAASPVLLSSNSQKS
In short: as §1

FEV = molecular target: T7, FEV (Homo sapiens, UniProt Q99581 1-238); details: protein: recombinant; tags: N-terminal GST; dsDNA, one strand shown
T7 sequence: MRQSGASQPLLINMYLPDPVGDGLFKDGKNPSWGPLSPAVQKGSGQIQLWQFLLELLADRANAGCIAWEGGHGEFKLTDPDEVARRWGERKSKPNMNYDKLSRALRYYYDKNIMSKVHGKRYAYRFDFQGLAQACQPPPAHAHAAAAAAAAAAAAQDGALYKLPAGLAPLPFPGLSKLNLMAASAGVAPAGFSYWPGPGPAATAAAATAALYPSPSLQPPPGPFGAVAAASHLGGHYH
In short: as §1

ETV5 = ETV5 (Homo sapiens, UniProt P41161 1-510); details: protein: recombinant; tags: N-terminal GST; dsDNA, one strand shown
In short: as §1

HSF1 = HSF1 (Homo sapiens, UniProt Q00613 1-529); details: protein: recombinant; tags: N-terminal GST; chain copies: 3; dsDNA, one strand shown
In short: as §1

SPIC = molecular target: T8, SPIC (Homo sapiens, UniProt Q8N5J4 1-248); details: protein: recombinant; tags: N-terminal GST; dsDNA, one strand shown
T8 sequence: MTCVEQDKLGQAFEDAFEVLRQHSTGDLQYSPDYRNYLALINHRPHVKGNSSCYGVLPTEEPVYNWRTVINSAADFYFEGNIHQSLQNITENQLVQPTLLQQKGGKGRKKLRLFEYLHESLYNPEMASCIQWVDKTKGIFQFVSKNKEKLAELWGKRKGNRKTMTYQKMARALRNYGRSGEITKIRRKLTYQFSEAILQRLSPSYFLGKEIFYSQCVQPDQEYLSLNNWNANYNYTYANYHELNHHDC
In short: as §1

ELF4 = ELF4 (Homo sapiens, UniProt Q99607 1-663); details: protein: recombinant; tags: N-terminal GST; dsDNA, one strand shown
In short: as §1

ELK4 = molecular target: T9, ELK4 (Homo sapiens, UniProt P28324-2 1-405); details: protein: recombinant; tags: N-terminal GST; dsDNA, one strand shown
T9 sequence: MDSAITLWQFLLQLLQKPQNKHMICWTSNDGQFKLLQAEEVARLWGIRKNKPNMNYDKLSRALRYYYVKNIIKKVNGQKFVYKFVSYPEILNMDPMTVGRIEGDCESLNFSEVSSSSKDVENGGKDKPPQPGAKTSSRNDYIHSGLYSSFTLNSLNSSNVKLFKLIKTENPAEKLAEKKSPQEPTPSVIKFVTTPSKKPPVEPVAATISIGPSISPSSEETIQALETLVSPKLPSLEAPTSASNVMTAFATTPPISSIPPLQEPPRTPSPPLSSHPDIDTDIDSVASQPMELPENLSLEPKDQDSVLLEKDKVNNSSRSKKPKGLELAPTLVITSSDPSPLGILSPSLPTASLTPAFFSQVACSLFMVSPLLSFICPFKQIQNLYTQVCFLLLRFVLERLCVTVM
In short: as §1

ELF3 = molecular target: T10, ELF3 (Homo sapiens, UniProt P78545 1-371); details: protein: recombinant; tags: N-terminal GST; dsDNA, one strand shown
T10 sequence: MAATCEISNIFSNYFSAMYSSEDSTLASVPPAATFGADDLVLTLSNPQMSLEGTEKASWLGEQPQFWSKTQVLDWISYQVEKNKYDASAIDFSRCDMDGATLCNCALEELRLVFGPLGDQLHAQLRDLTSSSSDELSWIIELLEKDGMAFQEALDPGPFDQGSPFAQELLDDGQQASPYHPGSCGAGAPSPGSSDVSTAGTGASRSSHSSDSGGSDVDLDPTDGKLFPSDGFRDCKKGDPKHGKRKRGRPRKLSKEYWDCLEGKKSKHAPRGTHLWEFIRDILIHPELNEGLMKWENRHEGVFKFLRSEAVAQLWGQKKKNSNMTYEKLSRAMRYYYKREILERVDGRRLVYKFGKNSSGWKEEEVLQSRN
In short: as §1

ETV1 = ETV1 (Homo sapiens, UniProt P50549 1-477); details: protein: recombinant; tags: N-terminal GST; dsDNA, one strand shown
In short: as §1

CRX = CRX (Homo sapiens, UniProt O43186 1-299); details: protein: recombinant; tags: N-terminal GST; dsDNA, one strand shown
In short: as §1

Chain of ETV5 (P41161 whole entry): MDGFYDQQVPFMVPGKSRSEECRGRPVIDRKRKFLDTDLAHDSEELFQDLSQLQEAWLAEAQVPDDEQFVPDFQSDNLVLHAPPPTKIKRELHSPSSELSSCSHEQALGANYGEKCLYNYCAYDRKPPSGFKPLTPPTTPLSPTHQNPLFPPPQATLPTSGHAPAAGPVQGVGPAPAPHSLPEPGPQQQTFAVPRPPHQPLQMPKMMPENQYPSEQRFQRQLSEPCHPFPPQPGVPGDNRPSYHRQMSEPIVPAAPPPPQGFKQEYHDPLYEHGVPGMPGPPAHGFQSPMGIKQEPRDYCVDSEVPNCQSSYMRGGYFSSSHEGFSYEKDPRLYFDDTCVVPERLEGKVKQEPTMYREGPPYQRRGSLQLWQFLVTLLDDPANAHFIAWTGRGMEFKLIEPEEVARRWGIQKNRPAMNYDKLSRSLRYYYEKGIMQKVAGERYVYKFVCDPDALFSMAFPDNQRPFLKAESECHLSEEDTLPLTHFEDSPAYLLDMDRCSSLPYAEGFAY
Chain of SPIB (Q01892 whole entry): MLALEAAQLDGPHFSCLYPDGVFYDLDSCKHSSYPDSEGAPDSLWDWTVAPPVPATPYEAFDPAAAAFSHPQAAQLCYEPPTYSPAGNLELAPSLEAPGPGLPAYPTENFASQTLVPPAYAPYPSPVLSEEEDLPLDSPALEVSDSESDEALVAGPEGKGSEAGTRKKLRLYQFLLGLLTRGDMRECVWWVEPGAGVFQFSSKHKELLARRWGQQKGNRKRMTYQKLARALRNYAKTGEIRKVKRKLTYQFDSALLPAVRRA
Chain of ELF4 (Q99607 whole entry): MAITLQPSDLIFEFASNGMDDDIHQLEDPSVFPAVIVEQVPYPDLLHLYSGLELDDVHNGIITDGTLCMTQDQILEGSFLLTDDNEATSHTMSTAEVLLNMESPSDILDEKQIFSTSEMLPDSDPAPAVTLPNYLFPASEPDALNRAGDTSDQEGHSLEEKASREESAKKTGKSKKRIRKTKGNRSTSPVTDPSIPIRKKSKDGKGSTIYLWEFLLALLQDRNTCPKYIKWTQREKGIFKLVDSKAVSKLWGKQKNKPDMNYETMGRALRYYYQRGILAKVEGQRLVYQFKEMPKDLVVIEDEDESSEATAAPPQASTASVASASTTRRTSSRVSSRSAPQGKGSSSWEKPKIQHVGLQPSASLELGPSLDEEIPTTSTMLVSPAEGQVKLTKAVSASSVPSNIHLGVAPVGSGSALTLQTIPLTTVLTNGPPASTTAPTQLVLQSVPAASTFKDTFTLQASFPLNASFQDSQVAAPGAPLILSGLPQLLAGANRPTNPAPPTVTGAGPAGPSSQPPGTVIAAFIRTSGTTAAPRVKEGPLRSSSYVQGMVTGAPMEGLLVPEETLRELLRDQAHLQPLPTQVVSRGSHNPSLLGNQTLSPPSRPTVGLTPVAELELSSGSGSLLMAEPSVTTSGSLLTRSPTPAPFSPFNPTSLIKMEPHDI
Chain of HSF1 (Q00613 whole entry): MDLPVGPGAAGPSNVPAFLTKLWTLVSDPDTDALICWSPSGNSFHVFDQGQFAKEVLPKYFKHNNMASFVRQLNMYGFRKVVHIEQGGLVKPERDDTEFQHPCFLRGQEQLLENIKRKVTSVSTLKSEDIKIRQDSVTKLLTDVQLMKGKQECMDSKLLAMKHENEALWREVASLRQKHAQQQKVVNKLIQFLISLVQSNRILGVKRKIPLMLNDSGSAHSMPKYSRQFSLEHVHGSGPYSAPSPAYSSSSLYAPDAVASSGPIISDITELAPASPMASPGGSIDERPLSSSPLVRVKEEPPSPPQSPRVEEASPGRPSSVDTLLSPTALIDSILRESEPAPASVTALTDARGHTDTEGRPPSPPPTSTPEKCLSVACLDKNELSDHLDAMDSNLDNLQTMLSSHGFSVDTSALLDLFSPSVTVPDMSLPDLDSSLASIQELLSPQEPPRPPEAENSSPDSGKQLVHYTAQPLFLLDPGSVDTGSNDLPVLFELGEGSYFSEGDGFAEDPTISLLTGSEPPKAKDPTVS
Chain of ELF1 (P32519 whole entry): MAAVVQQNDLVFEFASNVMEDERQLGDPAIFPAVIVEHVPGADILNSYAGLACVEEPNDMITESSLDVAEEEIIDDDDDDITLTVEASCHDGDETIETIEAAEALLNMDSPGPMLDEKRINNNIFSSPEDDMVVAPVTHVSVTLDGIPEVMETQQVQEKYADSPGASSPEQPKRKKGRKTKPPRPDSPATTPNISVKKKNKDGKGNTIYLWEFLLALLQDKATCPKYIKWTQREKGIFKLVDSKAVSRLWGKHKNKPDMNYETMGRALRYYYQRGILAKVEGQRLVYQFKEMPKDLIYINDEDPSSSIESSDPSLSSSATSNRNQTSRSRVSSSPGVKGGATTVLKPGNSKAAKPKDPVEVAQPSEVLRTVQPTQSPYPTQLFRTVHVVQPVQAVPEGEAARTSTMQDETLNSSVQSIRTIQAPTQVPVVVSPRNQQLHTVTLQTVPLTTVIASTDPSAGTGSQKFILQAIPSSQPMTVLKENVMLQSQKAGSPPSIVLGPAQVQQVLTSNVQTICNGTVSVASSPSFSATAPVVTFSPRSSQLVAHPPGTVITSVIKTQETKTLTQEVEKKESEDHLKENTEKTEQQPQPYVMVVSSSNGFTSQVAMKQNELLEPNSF
Chain of ETV1 (P50549 whole entry): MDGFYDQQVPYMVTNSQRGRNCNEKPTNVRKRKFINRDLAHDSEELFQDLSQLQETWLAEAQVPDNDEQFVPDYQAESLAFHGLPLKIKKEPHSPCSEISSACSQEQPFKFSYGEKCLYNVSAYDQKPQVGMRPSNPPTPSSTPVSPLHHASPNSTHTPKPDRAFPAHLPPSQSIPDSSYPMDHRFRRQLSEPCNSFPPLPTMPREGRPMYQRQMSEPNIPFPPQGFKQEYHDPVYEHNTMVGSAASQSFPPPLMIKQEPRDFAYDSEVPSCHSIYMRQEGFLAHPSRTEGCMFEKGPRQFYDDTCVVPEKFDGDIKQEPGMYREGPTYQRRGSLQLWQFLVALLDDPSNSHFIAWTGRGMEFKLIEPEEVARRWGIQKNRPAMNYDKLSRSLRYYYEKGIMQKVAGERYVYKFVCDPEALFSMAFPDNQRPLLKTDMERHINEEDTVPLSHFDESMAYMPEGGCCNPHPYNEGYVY
Chain of CRX (O43186 whole entry): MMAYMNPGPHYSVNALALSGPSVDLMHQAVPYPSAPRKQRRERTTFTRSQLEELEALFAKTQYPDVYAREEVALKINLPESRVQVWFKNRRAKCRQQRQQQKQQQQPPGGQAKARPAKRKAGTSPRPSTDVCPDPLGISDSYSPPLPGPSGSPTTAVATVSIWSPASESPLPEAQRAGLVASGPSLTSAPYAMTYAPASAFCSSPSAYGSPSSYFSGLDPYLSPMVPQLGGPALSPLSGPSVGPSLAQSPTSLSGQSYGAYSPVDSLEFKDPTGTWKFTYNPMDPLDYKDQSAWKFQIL

Sequence | binding signal (FLI1) | binding signal (ELK1) | binding signal (GABPA) | binding signal (ERG) | binding signal (ELF1) | binding signal (EHF) | binding signal (SPI1) | binding signal (SPIB) | binding signal (ELK3) | binding signal (FEV) | binding signal (ETV5) | binding signal (HSF1) | binding signal (SPIC) | binding signal (ELF4) | binding signal (ELK4) | binding signal (ELF3) | binding signal (ETV1) | binding signal (CRX)
CGCTCG | 1.17 fold enrichment (6-mer frequency, TF over GST control) | 1.08 fold enrichment (6-mer frequency, TF over GST control) | 1.11 fold enrichment (6-mer frequency, TF over GST control) | 1.05 fold enrichment (6-mer frequency, TF over GST control) | 1.19 fold enrichment (6-mer frequency, TF over GST control) | 1.04 fold enrichment (6-mer frequency, TF over GST control) | 1.08 fold enrichment (6-mer frequency, TF over GST control) | 1.12 fold enrichment (6-mer frequency, TF over GST control) | 1.11 fold enrichment (6-mer frequency, TF over GST control) | 1.08 fold enrichment (6-mer frequency, TF over GST control) | 1.05 fold enrichment (6-mer frequency, TF over GST control) | 1.16 fold enrichment (6-mer frequency, TF over GST control) | 1.24 fold enrichment (6-mer frequency, TF over GST control) | 1.17 fold enrichment (6-mer frequency, TF over GST control) | 1.13 fold enrichment (6-mer frequency, TF over GST control) | 1.35 fold enrichment (6-mer frequency, TF over GST control) | 1.09 fold enrichment (6-mer frequency, TF over GST control) | 
TAGAAA | 1.1 fold enrichment (6-mer frequency, TF over GST control) | 1.03 fold enrichment (6-mer frequency, TF over GST control) | 1.02 fold enrichment (6-mer frequency, TF over GST control) | 1.04 fold enrichment (6-mer frequency, TF over GST control) | 1.09 fold enrichment (6-mer frequency, TF over GST control) | 1.07 fold enrichment (6-mer frequency, TF over GST control) | 1.11 fold enrichment (6-mer frequency, TF over GST control) | 1.11 fold enrichment (6-mer frequency, TF over GST control) | 1.09 fold enrichment (6-mer frequency, TF over GST control) | 1.04 fold enrichment (6-mer frequency, TF over GST control) | 1.03 fold enrichment (6-mer frequency, TF over GST control) | 3.06 fold enrichment (6-mer frequency, TF over GST control) | 1.12 fold enrichment (6-mer frequency, TF over GST control) | 1.1 fold enrichment (6-mer frequency, TF over GST control) | 1.13 fold enrichment (6-mer frequency, TF over GST control) |  | 1.13 fold enrichment (6-mer frequency, TF over GST control) | 1.58 fold enrichment (6-mer frequency, TF over GST control)
